Reference: PubChem BioAssay AID1159580 (chemical genetic matrix, 2015)
“And” between values parts separate entries of the source, which are not always exact repeats. Equal values may be shown once. Out of some 5,500 compounds screened, about 2,000 (36%) were called active. Roughly 18% stayed inconclusive and do not appear here. Rule as the data show it: active = normalized growth mostly below about 0.91 (no sharp cut-off); inconclusive = no clear call, values can overlap the other calls; inactive = mostly above about 0.92. Some of the results follow.

Test: chemical genetic growth profiling, strain panel (AID 1159580);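 also: tested at 20 µM; growth read once vehicle control cultures reached saturation at 30 °C; 1 = growth at the plate median or of vehicle wells; lower values mean less growth of the strain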
Conditions: S. cerevisiae deletion strains, growth OD

Measured: normalized growth

CC1=C2C(O)C(=O)OC3CC4C(C)(C)C(=O)C=C[C@]4(C)C(CC1)[C@]23C (stereo partly specified)
inactive: locus YAL021C, strain ccr4, hits give low values 1.01 | locus YAL026C, strain drs2, hits give low values 1.02 | locus YAL030W, strain snc1, hits give low values 1.01 | locus YBL061C, strain skt5, hits give low values 1.01 | locus YBR009C, strain hhf1, hits give low values 1 | locus YBR021W, strain FUR4, hits give low values 0.994 | locus YBR023C, strain chs3, hits give low values 1.02 | locus YBR171W, strain sec66, hits give low values 1.01 | locus YBR229C, strain ROT2, hits give low values 1.02 | locus YBR231C, strain swc5, hits give low values 1 | locus YBR279W, strain paf1, hits give low values 1 | locus YCL011C, strain gbp2, hits give low values 1.01 | locus YCL016C, strain dcc1, hits give low values 1.01 | locus YCL029C, strain bik1, hits give low values 1 | locus YCL061C, strain MRC1, hits give low values 1 | locus YCL069W, strain vba3, hits give low values 1 | locus YCR088W, strain abp1, hits give low values 1.01 | locus YDL005C, strain med2, hits give low values 1.02 | locus YDL035C, strain GPR1, hits give low values 1.03 | locus YDL040C, strain nat1, hits give low values 1.01 | locus YDL074C, strain BRE1, hits give low values 1.07 | locus YDL101C, strain DUN1, hits give low values 1.04 | locus YDL134C, strain PPH21, hits give low values 1.04 | locus YDL185W, strain tfp1, hits give low values 1.02 | locus YDL192W, strain arf1, hits give low values 1.02 | locus YDR001C, strain nth1, hits give low values 1 | locus YDR069C, strain doa4, hits give low values 1.02 | locus YDR101C, strain arx1, hits give low values 0.99 | locus YDR137W, strain rgp1, hits give low values 1.12 | locus YDR159W, strain sac3, hits give low values 1.03 | locus YDR162C, strain NBP2, hits give low values 1.04 | locus YDR195W, strain ref2 0.986 | locus YDR297W, strain sur2, hits give low values 1.02 | locus YDR318W, strain mcm21, hits give low values 1.02 | locus YDR334W, strain swr1, hits give low values 1 | locus YDR335W, strain msn5, hits give low values 1 | locus YDR388W, hits give low values 1.02 | locus YDR392W, strain spt3, hits give low values 1.03 | locus YDR502C, strain sam2, hits give low values 1.04 | locus YEL003W, strain gim4, hits give low values 1 | locus YEL037C, strain rad23, hits give low values 1 | locus YEL061C, strain CIN8 (second series), hits give low values 1.01 | locus YER015W, strain faa2, hits give low values 1.01 | locus YER016W, strain bim1, hits give low values 1.02 | locus YER110C, hits give low values 1.02 | locus YER111C, strain swi4, hits give low values 1.02 | locus YER155C, strain BEM2 (second series), hits give low values 1.01 | locus YER155C, strain BEM2, hits give low values 1 | locus YER167W, strain BCK2, hits give low values 1 | locus YFR010W, strain ubp6, hits give low values 1.01 | locus YGL078C, strain dbp3, hits give low values 1.05 | locus YGL086W, strain mad1, hits give low values 1.01 | locus YGL167C, strain pmr1, hits give low values 1.02 | locus YGL173C, strain kem1, hits give low values 1.03 | locus YGL227W, strain vid30, hits give low values 1.01 | locus YGL240W, strain doc1, hits give low values 1 | locus YGL248W, strain PDE1, hits give low values 1.02 | locus YGL253W, strain hxk2, hits give low values 1.02 | locus YGR078C, strain PAC10, hits give low values 1.05 | locus YGR135W, strain pre9, hits give low values 1.07 | locus YGR252W, strain gcn5, hits give low values 1.13 | locus YHR013C, strain ard1, hits give low values 1.04 | locus YHR027C, strain rpn1, hits give low values 1.02 | locus YHR030C, strain SLT2, hits give low values 1.01 and 1.04 | locus YHR079C, strain IRE1 (second series), hits give low values 1.01 | locus YHR079C, strain IRE1, hits give low values 1.02 | locus YHR094C, strain hxt1, hits give low values 1.01 | locus YHR129C, strain ARP1, hits give low values 1.02 | locus YHR142W, strain chs7, hits give low values 1.01 | locus YHR200W, strain rpn10, hits give low values 1.02 | locus YIL066C, strain RNR3, hits give low values 1.02 | locus YIL073C, strain SPO22, hits give low values 1.06 | locus YIL125W, strain kgd1, hits give low values 0.995 | locus YIR030C, strain dcg1, hits give low values 1.02 | locus YJL092W, strain hpr5, hits give low values 1 | locus YJL095W, strain BCK1 (second series), hits give low values 1.01 | locus YJL095W, strain BCK1, hits give low values 1.07 and 1.03 | locus YJL115W, strain asf1, hits give low values 1.01 | locus YJL129C, strain trk1, hits give low values 1.03 | locus YJL134W, strain LCB3, hits give low values 1.01 | locus YJL154C, strain vps35, hits give low values 1.02 | locus YJL164C, strain tpk1, hits give low values 1.01 | locus YJL166W, strain qcr8, hits give low values 1.01 | locus YJL168C, strain set2, hits give low values 1.02 | locus YJL187C, strain SWE1 (second series), hits give low values 1.05 | locus YJL187C, strain SWE1, hits give low values 1.01
